# PubChem BioAssay AID927 (National Center for Advancing Translational Sciences (NCATS), 2007)
# The campaign covered roughly 60,000 compounds. About 65 (0.1%) were called active. Where a call stands in place of a potency, no number is given. Many of the other results were omitted from the sample, so actives are more common in it than they were. Unmarked numbers belong to inactive results. Calls follow the shape of the dose curve; as a rule, active = well fitted inhibition curve with a large enough effect; inconclusive = small, poorly fitted or top-dose-only effect; inactive = no such curve, though single readings can be large or run the other way. Non-standard residues stand in square brackets, D forms with d. Residues, ends and D or L forms follow the SMILES beside them. ξ: configuration not given here. ξV = CC(C)C(N)C(=O)O
# Molecular target: Ubiquitin carboxyl-terminal hydrolase 2 (Homo sapiens) (UniProt O75604)
# Sequence (O75604 whole entry, looked up): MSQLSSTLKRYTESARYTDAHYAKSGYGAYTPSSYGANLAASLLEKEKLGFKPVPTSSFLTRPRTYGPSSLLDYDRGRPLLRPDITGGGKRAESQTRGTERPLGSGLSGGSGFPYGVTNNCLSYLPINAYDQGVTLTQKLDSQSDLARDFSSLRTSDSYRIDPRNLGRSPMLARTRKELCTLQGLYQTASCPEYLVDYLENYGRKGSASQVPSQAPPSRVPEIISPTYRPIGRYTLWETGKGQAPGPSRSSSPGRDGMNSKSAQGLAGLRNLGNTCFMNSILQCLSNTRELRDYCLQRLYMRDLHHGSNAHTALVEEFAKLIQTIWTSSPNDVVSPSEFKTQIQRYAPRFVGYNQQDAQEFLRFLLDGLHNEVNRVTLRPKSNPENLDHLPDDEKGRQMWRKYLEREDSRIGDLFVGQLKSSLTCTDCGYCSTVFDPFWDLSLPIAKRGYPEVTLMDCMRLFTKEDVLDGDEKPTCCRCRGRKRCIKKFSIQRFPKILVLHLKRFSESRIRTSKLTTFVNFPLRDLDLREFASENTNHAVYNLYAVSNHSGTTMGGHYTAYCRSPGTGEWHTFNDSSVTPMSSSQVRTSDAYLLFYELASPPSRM
# Test: qHTS Assay for Inhibitors of Ubiquitin-specific Protease USP2a; also: nearly all actives have a fitted effect of over 60% in size
# Details: USP2a enzymatic assay; Potency: qHTS inhibition; series mostly up to 38.3 µM
# Procedure, shortened: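 USP2 core (20 nM final) was preincubated with compound for 30 min at RT in 20 mM Tris-HCl pH 8.0, 2 mM CaCl2, 2 mM beta-mercaptoethanol; Ub-PLA2 (20 nM) plus NBD C6-HPC (20 uM) then added, fluorescence read after 2.5 h.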
# Potency is read from the fitted curve at half-maximal effect.
SMILES,"activity change, negative = inhibition",Potency
O=C(c1cc(C(F)(F)F)cc(C(F)(F)F)c1)N1CCC2(CCCN(Cc3ccncc3)C2)CC1,inactive,–
CC(=O)NC(C(=O)NCC(N)=O)C(C)C (stereo not drawn) (Ac-[ξV]-Gly-NH2),inactive,–
COc1ccc2occ(C(=O)c3ccc(N=C(C)N(C)C)cc3)c2c1,inactive,–
CC(=O)C1C(c2cccc(Oc3ccccc3)c2)NC(=O)NC1(O)C(F)(F)F (stereo not drawn),inactive,–
CC(=O)OC1CCC2(O)CC1(C)CCC1C2CC1(C)C (stereo not drawn),inactive,–
CC1(C)C=CC(=O)[C@]2(C)C1CC(=O)[C@]1(C)C2CC[C@@]2(C)C(c3ccoc3)OC(=O)C3OC321 (stereo partly drawn),inactive,–
Cc1ccc(S(=O)(=O)N(C)CC(=O)NC2CCCC2)cc1,inactive,–
CCc1ccc2oc(=O)cc(CN3CCCCC3C)c2c1 (stereo not drawn),inactive,–
CC(=O)NC1CC2CCCC(C1)N2CC(=O)Nc1ccccc1 (stereo not drawn),inactive,–
CCCNc1ncnc2sc(C)c(C)c12,inactive,–
O=C1OC(C(O)CO)C(O)=C1O (stereo not drawn),inactive,–
CCOC(=O)C(CCOc1cccc(CC)c1)C(=O)OCC,inactive,–
CC(=O)OCC(=O)[C@@]1(O)CCC2C3CCC4=CC(=O)CC[C@]4(C)C3C(=O)C[C@]21C (stereo partly drawn),inactive,–
CC(=O)NS(=O)(=O)c1ccccc1,inactive,–
O=C1NS(=O)(=O)c2ccccc21,inactive,–
C=C(C)C1CC=C(CO)CC1 (stereo not drawn),inactive,–
COCCn1c(=O)c(-c2cc(F)cc(F)c2)nc2cnc(N3CCNCC3)nc21,inactive,–
O=C(NCc1ccc(Cl)c(Cl)c1)c1cccnc1,8.48% [at 7.66 µM],–
CCC(CCC(C)C1CCC2C3CC=C4CC(O)CC[C@@]4(C)C3CC[C@@]12C)C(C)C (stereo partly drawn),inactive,–
CC(=O)c1c(N2CCOCC2)nc(=S)n(-c2cc(C)ccc2C)c1C,inactive,–
COC(=O)Nc1ncc(CN2C(=O)c3ccccc3C2=O)s1,inactive,–
CCOC(=O)C1=C(C)NC(C)=C(C(=O)OCC)C1C1=COCCO1,inactive,–
C=C[C@](C)(O)CCC1C(=C)CCC2[C@@](C)(CO)CCC[C@@]12C (stereo partly drawn),inactive,–
Cc1nc2nc(COc3ccccc3)[nH]n2c(=O)c1C,inactive,–
COc1c(C(C)C)oc2cc3oc(=O)ccc3cc12,inactive,–
O=C(O)c1ccc(F)c(S(=O)(=O)Nc2ccccc2)c1,inactive,–

SMILES,"activity change, negative = inhibition",Potency
COc1ccc(CCC(=O)c2c(O)cc(OC3OC(CO)C(O)C(O)C3O[C@@H]3OC(C)C(O)C(O)C3O)cc2O)cc1O (stereo partly drawn),inactive,–
COc1ccc(CNC2CCCCC2)cc1,inactive,–
COc1ccc(N2CCN(CCNC(=O)c3nnc(Cc4c(F)cccc4Cl)o3)CC2)cc1,inactive,–
CC(C)NC(=O)N1CCC2(CC1)CCN(C(=O)c1cccn1C)CC2,inactive,–
CC1(C)Cc2ccccc2-c2nnc(-c3cccc(O)c3)n21,inactive,–
Cc1cc(=O)n2nc(N3CCCC(C(=O)N4CCN(C)CC4)C3)sc2n1 (stereo not drawn),inactive,–
O=C(Nc1ccc2c(c1)OCO2)C1CC(c2c(F)cccc2Cl)=NO1 (stereo not drawn),inactive,–
CCOC(=O)C1C(=O)OC2(CCCC2)C1C(=O)OCC (stereo not drawn),inactive,–
CN1C(=O)C[C@H](c2ccccc2)C1=O,inactive,–
COC(=O)COc1ccc(S(=O)(=O)N2CCOCC2)cc1,inactive,–
CC1(C)CC(=O)C(C=NCCC2=CCCCC2)=C(O)C1,6.05% [at 7.66 µM],–
CCC(=O)N1c2ccc(S(=O)(=O)CCC(=O)N3CCN(c4ccccc4)CC3)cc2CC1C (stereo not drawn),inactive,–
O=C(NCCCNCc1ccccc1)c1ccc(/C=N/O)nc1,5.49% [at 7.66 µM],–
CC(=O)Nc1ccc(S(=O)(=O)N2CCSCC2)cc1,inactive,–
COc1ccc(C2CC(=O)C=C(NCC3CCCO3)C2)cc1 (stereo not drawn),inactive,–
O=C1C2(c3ccccc3)CN(CCCO)CC1(c1ccccc1)CN(CCCO)C2,inactive,–
C/C=C(/C)C(=O)OC1Cc2c(ccc3ccc(=O)oc23)OC1(C)C (stereo not drawn),inactive,–
CCCn1c(=O)c2ccccc2n2c(SCC(=O)/C(C#N)=C(\C)N)nnc12,inactive,–
CC(=O)N1CCN(CCN=CC2=C(O)CC(C)(C)CC2=O)CC1,inactive,–
Cc1cc(C)c(C#N)c(SCc2ccc3c(c2)OCO3)n1,inactive,–
CC(NC(=O)Nc1ccccc1)c1ccccc1 (stereo not drawn),inactive,–
CCN(CC)S(=O)(=O)c1ccc(NC(=O)CN(c2cccc(F)c2)S(C)(=O)=O)cc1,inactive,–
CCCc1[nH]nc2c1C(C1CC=CCC1)C(C#N)=C(N)O2 (stereo not drawn),inactive,–
CC1OC(OCC2OC(Oc3c(-c4ccc(O)c(O)c4)oc4cc(O)cc(O)c4c3=O)C(O)C(O)C2O)[C@@H](O)C(O)C1O (stereo partly drawn),inactive,–
FC(F)(F)c1ccccc1-c1nc(-n2ccnc2)c2ccccc2n1,inactive,–
O=C(O)C(O)[C@@](O)(Cc1ccc(O)cc1)C(=O)O (stereo partly drawn),inactive,–

SMILES,"activity change, negative = inhibition",Potency
CCC1=C/C(=C\c2ccc3c(c2)OCO3)C(=O)S1,inactive,–
Cn1cc(-c2nc3cnc(N4CCNCC4)nc3n(CCC#N)c2=O)c2ccccc21,inactive,–
O=S(=O)(NCc1ccc2c(c1)OCO2)c1cccc2nsnc12,inactive,–
CC(C)NC(=O)N1CC[C@@]2(CCCN(C(=O)c3cccn3C)C2)C1,inactive,–
CC1(C)OC2CO[C@]3(COS(N)(=O)=O)OC(C)(C)OC3C2O1 (stereo partly drawn),inactive,–
Cc1nonc1NC(=O)c1ccccc1Br,inactive,–
Oc1ccc2c(c1)OCC1c3cc4c(cc3OC21)OCO4 (stereo not drawn),inactive,–
COc1ccc(N(C(=O)c2cccnc2)S(=O)(=O)c2ccc3c(c2)n(C)c(=O)n3C)cc1,inactive,–
CCN(Cc1ccncc1)C(=O)c1cccc(S(=O)(=O)N2CCOCC2)c1,inactive,–
Nc1nc2c(nc(Cl)n2C2OC(CO)C(O)C2O)c(=O)[nH]1 (stereo not drawn),inactive,–
CCOC(=O)c1cc2c(n(-c3ccc(C)cc3)c1=O)CCCC2=O,inactive,–
CC12C(=O)N(n3cnnc3)C(=O)C1C1C=CC2C1 (stereo not drawn),inactive,–
CCS(=O)(=O)N1CCCC(C(=O)NCCCN(C)Cc2ccccc2)C1 (stereo not drawn),inactive,–
COc1ccccc1CCn1c(=O)c(-c2cn(C)c3ccccc23)nc2cncnc21,inactive,–
O=C(CSc1nnc(-c2cccs2)n1-c1ccccc1)N1CCN(C(=O)c2ccco2)CC1,inactive,–
COC(=O)CC1C(C)(C)C(OC(C)=O)C2CC3=C4CC(=O)OC(c5ccoc5)[C@]4(C)CCC3[C@@]1(C)C2=O (stereo partly drawn),inactive,–
CCN(CC)CCNC(=O)Cn1cnc2sc(C)c(S(=O)(=O)N3CCOCC3)c2c1=O,inactive,–
CSc1ccc(S(=O)(=O)Nc2cccc(F)c2)cc1,inactive,–
N#CC1=C(N)Oc2cc(O)ccc2C1C1CCCCC1 (stereo not drawn),inactive,–
O=C(C1=C(O)C(=O)N(Cc2ccccc2)C1c1cccnc1)c1ccco1 (stereo not drawn),inactive,–
CCCn1c(O)c(CN2CCCC(C)C2)c(C)c(C#N)c1=O (stereo not drawn),inactive,–
CCOc1cccc(C(=O)Nc2cccnc2)c1,inactive,–
COC(=O)N1CCC[C@@]2(CCN(C(=O)NC(C)C)C2)C1,inactive,–
COC1C[C@@H](O[C@@H]2C(C)C(=O)OC(C)C(C)C(O)C(C)C(=O)[C@@]3(CO3)CC(C)C(OC3OC(C)CC(N(C)C)C3O)C2C)OC(C)[C@@H]1O (stereo partly drawn),inactive,–
CCCCCCOC(=O)NCC(O)c1ccccc1 (stereo not drawn),inactive,–
CC(C)NC(=O)N1CCCC2(CCN(C(=O)c3cccn3C)CC2)C1,–,10 µM (active)

SMILES,"activity change, negative = inhibition",Potency
Cc1c(NC(=O)Nc2ccccc2Cl)sc(=S)n1C,inactive,–
O=C(c1ccc(=O)[nH]c1)N(Cc1ccco1)C1(C(=O)NC2CCCCC2)CCCCC1,inactive,–
O=c1c(-c2cc(F)cc(F)c2)nc2cnc(Oc3ccccc3)nc2n1C[C@H]1CCCO1,inactive,–
Cc1ccc2nc(-c3ccc(SCC(=O)Nc4cc(C)on4)nc3)[nH]c2c1,inactive,–
CC1(C)OC2CC(=O)OC[C@@]23C1CC(=O)[C@]1(C)C3CC[C@@]2(C)C(c3ccoc3)OC(=O)C3O[C@@]321 (stereo partly drawn),inactive,–
O=C1NC(c2cc3c(cc2Cl)OCO3)Oc2ccccc21 (stereo not drawn),inactive,–
CCCN1Cc2cccc(C(=O)NCc3ccccc3)c2C1=O,inactive,–
Cc1ccc2c(CSc3nncs3)cc(=O)oc2c1,inactive,–
CC(=O)N1CCC2(CCCN(Cc3ccc(C#N)cc3)C2)CC1,inactive,–
COC(=O)[C@H](Cc1ccccc1)NC(=O)N1CC(C)OC(C)C1 (stereo partly drawn),inactive,–
CCOc1c(N2CCCCC2)c(=O)c1=O,inactive,–
CCCS(=O)(=O)N1CCCC(C(=O)NCCN2CCCCC2C)C1 (stereo not drawn),inactive,–
COC(=O)c1cccc(NC(=O)CN2CCC(NC(=O)c3cc(OC)c(OC)c(OC)c3)CC2)c1,inactive,–
CCC1(C)Cc2c(sc3nc4n(c(=O)c23)CCCS4)CO1 (stereo not drawn),inactive,–
CC1C(O)CC2C(C(=O)O)=CO[C@@H](O[C@H]3OC(CO)C(O)C(O)C3O)C21 (stereo partly drawn),inactive,–
CCC1CCCCN1C(=O)Nc1cccc(NC(=O)N2CCCCC2CC)c1 (stereo not drawn),inactive,–
S=C1SCN(CCN2CCOCC2)CN1Cc1ccccc1,inactive,–
CC(=O)Nc1ccn(Cc2c(F)cccc2Cl)n1,inactive,–
CC(=O)c1c(N2CCOCC2)nc(=S)n(Cc2ccccc2)c1C,inactive,–
CC1(C)C(=O)Nc2ccccc2N1C(=O)COC(=O)Cn1cnc2ccccc2c1=O,inactive,–
O=C(Cn1c(=O)sc2ccccc21)Nc1ccc2c(c1)OCCO2,inactive,–
CC(=O)Nc1ccc(S(=O)(=O)N2CCC(N(C)CCC(C)C)CC2)cc1,inactive,–
CC(=O)OCC(=O)C1CCC2C3CCC4=CC(=O)CC[C@@]4(C)C3CC[C@]12C (stereo partly drawn),inactive,–
O=C(Nc1cccc(F)c1)N1CC2(CCN(C(=O)c3csnn3)CC2)C1,inactive,–
O=C(NCc1cccnc1)c1cn(-c2ccccc2)nc1-c1cccs1,inactive,–
